Screening results as filed in PubChem.
A selection: hits, their analogues and other compounds. The true share with any hit is near 1.8%.
TrxR1 substrate: rat thioredoxin reductase 1 substrate activity | O89049 | purified TrxR1 substrate turnover, NADPH consumption readout | Potency, µM (doses to about 114 µM) | actives 0.01% (n = 390,000) | AID 588456; further: nearly all actives have a fitted effect of over 50% in size
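Rat TrxR1, dispensed at 90 nM, was prereduced with 400 uM NADPH (final) for 5 min at ~22 deg C, then incubated with compound 15 min before 400 uM selenite. A first-read NADPH fluorescence drop versus no-compound background flagged substrates.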
VDR inh: inhibitors of human vitamin D receptor. Potency, µM, hits mostly inhibitors. actives 0.93% (n = 400,000). VDR-SRC2-3 peptide fluorescence polarization, 2 h
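Measured by FP: displacement of SRC2-3 coactivator peptide from VDR by library compounds, following a two-hour ambient incubation.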
KAT2A inh: inhibitors of human GCN5L2 histone acetyltransferase | actives 0.21% (n = 390,000) | GCN5L2 HAT assay, ThioGlo1 CoA-SH fluorescence | AID 504327 | Potency, µM (highest dose often 58.9 µM), usual class: inhibitors | Q92830
Target sequence (Q92830 whole entry, looked up): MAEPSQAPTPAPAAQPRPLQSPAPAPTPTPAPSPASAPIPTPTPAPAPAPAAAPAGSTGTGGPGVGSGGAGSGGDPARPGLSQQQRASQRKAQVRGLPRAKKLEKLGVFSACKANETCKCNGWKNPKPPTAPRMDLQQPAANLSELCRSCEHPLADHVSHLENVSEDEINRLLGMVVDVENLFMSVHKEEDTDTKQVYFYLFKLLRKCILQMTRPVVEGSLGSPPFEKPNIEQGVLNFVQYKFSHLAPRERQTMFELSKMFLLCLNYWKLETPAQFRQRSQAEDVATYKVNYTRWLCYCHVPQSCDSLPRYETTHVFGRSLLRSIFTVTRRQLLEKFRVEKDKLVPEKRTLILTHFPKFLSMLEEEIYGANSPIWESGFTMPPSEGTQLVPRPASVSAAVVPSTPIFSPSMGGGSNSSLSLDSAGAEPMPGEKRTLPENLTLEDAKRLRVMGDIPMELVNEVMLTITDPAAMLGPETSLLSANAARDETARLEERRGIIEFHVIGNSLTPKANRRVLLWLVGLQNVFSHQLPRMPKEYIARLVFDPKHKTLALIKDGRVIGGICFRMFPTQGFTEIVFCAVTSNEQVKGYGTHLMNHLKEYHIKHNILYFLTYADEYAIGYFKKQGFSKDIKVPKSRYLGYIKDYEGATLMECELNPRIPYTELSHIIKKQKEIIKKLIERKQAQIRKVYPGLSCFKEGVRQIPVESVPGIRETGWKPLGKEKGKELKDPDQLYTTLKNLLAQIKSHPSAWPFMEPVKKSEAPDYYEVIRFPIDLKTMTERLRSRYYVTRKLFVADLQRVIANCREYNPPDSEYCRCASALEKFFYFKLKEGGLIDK
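Enzyme at 20nM final was mixed with library compounds for 15 min at room temperature. Peptide H3(1-25) at 75uM, acetyl-CoA at 70uM and ThioGlo1 at 50uM were then added. Plates were read immediately and after 20 min (Ex340nm/Em540nm).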
TrxR1 inh: rat TrxR1 inhibition | actives 1% (n = 390,000) | O89049 | Potency, µM (doses to about 114 µM), most hits filed as inhibitors | recombinant rTrxR1, NADPH fluorescence consumption, selenite substrate; further: nearly all actives have a fitted effect of over 65% in size
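Rat TrxR1 (90 nM in the dispensed reagent) was pre-reduced with 400 uM NADPH for 5 min at room temperature, then incubated with compound for 15 min. After 400 uM selenite was added, NADPH fluorescence (Ex 340/Em 450 nm) was followed for 8 min.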
USP1 UbRho: blocks human USP1/UAF1 cleavage of Ub-Rhodamine | actives 50% (n = 50) | AID 540327 | Ub-Rhodamine cleavage, fluorescence kinetic read | shares compounds with VDR inh | Potency, µM (titrated, usually from 56.8 µM), usual class: inhibitors
VDR confirm: inhibits human vitamin D receptor, primary hit validation; shares compounds with VDR inh; VDR-coactivator inhibition assay, qHTS confirmation; Potency, µM, actives largely listed as inhibitors; actives 89% (n = 840)
VDR FP: confirmation of human VDR-coactivator binding inhibitors, fluorescein label; shares compounds with VDR inh; VDR-coactivator binding, fluorescein fluorescence polarization; Potency, µM (titrated, usually from 57.1 µM), actives largely listed as inhibitors; actives 48% (n = 840)
VDR bla reporter: inhibits human VDR in beta-lactamase reporter cells | Potency, µM (titrated, usually from 46.1 µM), hits mostly inhibitors | AID 602202 | VDR beta-lactamase reporter cells, FRET ratio; cells co-treated with VDR agonist LG190178 | actives 23% (n = 840) | shares compounds with VDR inh
VDR cytotox: cell toxicity, VDR inhibitor hit counter-screen. shares compounds with VDR inh. cytotoxicity counter-screen, cell viability, qHTS. Potency, µM (highest dose often 48.3 µM), usual class: cytotoxic. actives 18% (n = 840). AID 602204; further: nearly all actives have a fitted effect of over 75% in size
Large screens that a line does not name were inactive (follow-up assays come after a bar, where shown). The call rests on the fitted dose curve; in most records, active means well fitted curve in the direction sought with a large enough effect; inconclusive means small, poorly fitted or top-dose-only effect, or another doubt; inactive means no such curve, though single readings can be large; an effect the other way counts as inactive or inconclusive.

O=C1C(Cl)=C(NC(=O)c2ccccc2)C(=O)C(Cl)=C1NC(=O)c1ccccc1	VDR inh 35µM, KAT2A inh inconclusive, TrxR1 inh 0.32µM | VDR confirm 4.2 | VDR FP inconclusive | VDR bla reporter 3.7µM | VDR cytotox 12µM
C[C@@H]1[C@H](c2ccccc2)OCCS(=O)(=O)N1Cc1cccc(C(F)(F)F)c1	none (no result: VDR inh, KAT2A inh)
CCSc1nnc(NC(=O)c2nc(S(=O)(=O)Cc3ccc(F)cc3)ncc2Cl)s1	VDR inh inconclusive, TrxR1 inh 25µM | VDR confirm 2.8 | VDR FP 3.5µM | VDR bla reporter 16µM | VDR cytotox 19µM
Cc1ccc(O)c(NC(=O)CCS(=O)(=O)c2nc(-c3cccs3)cc(C(F)(F)F)n2)c1	VDR inh 20µM, TrxR1 inh 20µM | VDR confirm 4.5 | VDR FP 7.9µM | VDR bla reporter inconclusive | VDR cytotox inconclusive
COc1cccc2c1C(=O)c1c(O)c3c(c(O)c1C2=O)C[C@](O)(C(C)=O)C[C@H]3O[C@@H]1C[C@H](N)[C@H](O)[C@H](C)O1	none (no result: TrxR1 substrate, TrxR1 inh) | USP1 UbRho 18µM
O=C(COc1ccccc1/C=C\c1[nH]c(=O)[nH]c(=O)c1[N+](=O)[O-])Nc1ccccc1	VDR inh 20µM, TrxR1 inh inconclusive | VDR confirm 4.23 | VDR FP inconclusive | VDR bla reporter inactive | VDR cytotox inconclusive
CC(=O)Nc1ccc(C2=NNC(=Nc3cccc(S(=O)(=O)N(C)C)c3)SC2)cc1	VDR inh inconclusive | VDR confirm 12.6 | VDR FP 12.6µM | VDR bla reporter inconclusive | VDR cytotox inconclusive
CCOC(=O)c1c(NC(=O)CN(C)C)sc(C(=O)N(CC)CC)c1C	none
Nc1[nH]c(=O)nc2nnsc12	TrxR1 inh inconclusive (no result: VDR inh, KAT2A inh)
COc1ccccc1CC(=O)NO	none (no result: VDR inh, KAT2A inh)
COc1ccc(OC)c(NC(=O)CN2C(=O)CCc3cc(S(=O)(=O)N4CCCCC4)ccc32)c1	none
Cc1sc2ccccc2[n+]1Cc1ccccc1	none (no result: VDR inh, KAT2A inh)
CC(C)(C)c1ccc(C(=O)N2CCN(S(=O)(=O)c3ccc(Br)s3)CC2)cc1	none
CSc1nnc(NC(=O)c2nc(S(=O)(=O)Cc3cccc(C)c3)ncc2Cl)s1	VDR inh 14µM, TrxR1 inh inconclusive | VDR confirm 4.2 | VDR FP inconclusive | VDR bla reporter 5.8µM | VDR cytotox 16µM
CC(C)N(CCC(=O)c1ccc2ccccc2c1)Cc1ccccc1	VDR inh 5.01µM, KAT2A inh inconclusive, TrxR1 inh 3.16µM | VDR confirm 15 | VDR FP 7.08µM | VDR bla reporter inconclusive | VDR cytotox inconclusive
CN1C(=O)C(Cl)(Cl)C(=O)c2ccccc21	VDR inh 4µM | VDR confirm 3.4 | VDR FP inconclusive | VDR bla reporter inactive | VDR cytotox inactive
Cc1cccc(CS(=O)(=O)c2ncc(Cl)c(C(=O)Nc3nnc(C(C)C)s3)n2)c1	VDR inh 8.9µM, TrxR1 inh 25µM | VDR confirm 6 | VDR FP 3.5µM | VDR bla reporter 8.2µM | VDR cytotox 13µM
O=C1CCC[C@@H]2CC(Nc3ccccc3)C[C@@H]3CCN1[C@H]23 (some centres not stated)	none (no result: VDR inh, KAT2A inh)
CCOC(=O)c1sc(=S)n(-c2cc(OC)ccc2OC)c1N	VDR inh 20µM | VDR confirm 26.7 | VDR FP 3.55µM | VDR bla reporter inactive | VDR cytotox inactive
CCc1ccc2oc(-c3cc(NC(=O)COc4ccc(C)cc4)ccc3O)nc2c1	none (no result: VDR inh, KAT2A inh)
CC(C)ON([C@@H](C(=O)NO)C(C)C)S(=O)(=O)c1ccc(-c2ccccc2)cc1	KAT2A inh inconclusive
Cc1ccccc1NC(=O)Cn1c(=O)n(Cc2ccc3c(c2)OCO3)c(=O)c2ccc(C(=O)NC3CCCCC3)cc21	none
COc1cccc(C2=CC(c3ccccc3O)NC(C)(C)N2)c1 (configuration not stated)	none (no result: KAT2A inh)
Cc1ccc(C=Nc2ccc(N(C)C)cc2)o1	VDR inh 1µM, TrxR1 inh inconclusive | VDR confirm 12 | VDR FP inactive | VDR bla reporter inactive | VDR cytotox inactive
CN(C)c1ccc(/C=C/c2nc3ccccc3o2)cc1	none (no result: VDR inh, KAT2A inh)
Nc1cccc2cc(S(=O)(=O)O)ccc12	none (no result: KAT2A inh)
Cc1ccc(CS(=O)(=O)c2ncc(Cl)c(C(=O)Nc3nnc(C(C)C)s3)n2)cc1	VDR inh 13µM, TrxR1 inh 32µM | VDR confirm 6.7 | VDR FP 3.2µM | VDR bla reporter 9.2µM | VDR cytotox 18µM
CN(C)c1ccc(C=c2c3ccccc3n3c2cc(-c2ccccc2)[n+]3C)cc1	none (no result: KAT2A inh)
O=C(CSc1ccccc1)Nc1nnc(COc2ccc(Cl)cc2)s1	VDR inh 40µM, KAT2A inh inconclusive | VDR confirm 3 | VDR FP inconclusive | VDR bla reporter inactive | VDR cytotox inactive
O=C1NC(=O)/C(=C/c2ccc(-c3ccc(F)cc3O)o2)S1	VDR inh 13µM, KAT2A inh inconclusive, TrxR1 inh inconclusive | USP1 UbRho 53µM
CSc1nc(N)c2ncn([C@H]3O[C@H](COP(=O)(O)OP(=O)(O)O)[C@@H](O)[C@@H]3O)c2n1	none (no result: TrxR1 substrate, TrxR1 inh)
O=C(NC1CCCCCC1)c1ccc(Br)o1	none
CC(C)c1ccc(/C=C/c2[nH]c(=O)[nH]c(=O)c2[N+](=O)[O-])cc1	VDR inh 22.4µM | VDR confirm 3.77 | VDR FP inconclusive | VDR bla reporter inconclusive | VDR cytotox inactive
C=C1NN(CC2CC2)C(=O)N1c1ccc(OCc2ccccc2)cc1	none (no result: VDR inh, KAT2A inh)
O=C(Oc1oc(-c2ccco2)nc1C=Nc1ccccc1)c1ccoc1	VDR inh 50.1µM, TrxR1 inh 3.55µM | VDR confirm inconclusive | VDR FP inconclusive | VDR bla reporter inconclusive | VDR cytotox inconclusive
COC(=O)c1cc(NC(=O)c2nn(C)c3c2COc2ccccc2-3)cc(C(=O)OC)c1	none
CC(C)c1nnc(NC(=O)c2nc(S(=O)(=O)Cc3ccc(F)cc3)ncc2Cl)s1	VDR inh 10µM, TrxR1 inh 32µM | VDR confirm 7.5 | VDR FP 3.5µM | VDR bla reporter 16µM | VDR cytotox 10µM
